Where a name gives a salt, the structure may show the parent alone. Unmarked numbers belong to inactive results.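 The calls were made as follows: active = AUC significantly below DMSO controls by Student t-fit with adjusted P under 0.01; inactive = not significantly reduced.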
test system: Haemophilus parainfluenzae; experiment: growth AUC normalised to DMSO control (fraction of control); higher = less growth inhibition, active = hit call of the paper; conditions: 20 µM
Outline: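 Pathogens passaged twice anaerobically were inoculated at a starting OD578 of 0.01 into pre-reduced mGAM plates with drug at 20 μM and 1% DMSO, sealed with breathable membranes. Haemophilus parainfluenzae medium was supplemented with hemin and NAD. OD578 was read hourly for 24 h, with three biological replicates. Growth-curve AUC was computed by the trapezoidal rule up to the exponential-to-stationary transition and normalised to DMSO controls on the same plate.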

| Structure (SMILES) | growth AUC normalised to DMSO control |
| --- | --- |
| CC(=O)OCC(CCn1cnc2cnc(N)nc21)COC(C)=O [Famciclovir] | 1.02 |
| O=C1C(CC[S+]([O-])c2ccccc2)C(=O)N(c2ccccc2)N1c1ccccc1 (stereo not drawn) [Sulfinpyrazone] | 1.02 |
| O=C(O)Cc1sc(-c2ccccc2)nc1-c1ccc(Cl)cc1 [Fentiazac] | 1.03 |
| Oc1c(Cl)cc(Cl)c(Cl)c1Cc1c(O)c(Cl)cc(Cl)c1Cl [Hexachlorophene] | 0.0305 (active) |
| C/C=C(/C(=C/C)c1ccc(O)cc1)c1ccc(O)cc1 [Dienestrol] | 0.999 |
| CCC[C@@H]1C[C@@H](C(=O)N[C@@H]([C@H]2O[C@H](SC)[C@H](O)[C@@H](O)[C@H]2O)[C@@H](C)O)N(C)C1 [Lincomycin hydrochloride] | 0.828 (active) |
| COc1ccc2cc(CCC(C)=O)ccc2c1 [Nabumetone] | 0.997 |
| O=C(NCC1CCCCN1)c1cc(OCC(F)(F)F)ccc1OCC(F)(F)F (stereo not drawn) [Flecainide acetate] | 0.99 |
| Clc1ccc(COC(Cn2ccnc2)c2ccc(Cl)cc2Cl)c(Cl)c1 (stereo not drawn) [Miconazole] | 0.997 |
| NC(=O)N/N=C/c1ccc([N+](=O)[O-])o1 [Nitrofural] | 0.465 (active) |
| CCCN(CCC)CCc1cccc2c1CC(=O)N2 [Ropinirole hydrochloride] | 1 |
| CC(C)(C(=O)c1cccnc1)c1cccnc1 [Metyrapone] | 0.991 |
| Cc1cccc(Nc2ccccc2C(=O)O)c1C [Mefenamic acid] | 0.946 |
| CCCCC(=O)O[C@H]1CC[C@H]2[C@@H]3CCc4cc(O)ccc4[C@H]3CC[C@]12C [Estradiol Valerate] | 1.06 |
| CCCc1cc(=O)[nH]c(=S)[nH]1 [Propylthiouracil] | 0.991 |
| C[C@]12C[C@H](O)[C@H]3[C@@H](CCC4=CC(=O)CC[C@@]43C)[C@@H]1CC[C@@H]2C(=O)CO [Corticosterone] | 0.962 |
| CN(C)CCOC(c1ccc(Cl)cc1)c1ccccn1 (stereo not drawn) [Carbinoxamine maleate salt] | 1.08 |
| Nc1nc(NC2CC2)c2ncn([C@H]3C=C[C@@H](CO)C3)c2n1 [Abacavir sulfate] | 0.979 |
| CC(C)CC(=O)N[C@H](C(=O)N[C@H](C(=O)N[C@@H](CC(C)C)[C@@H](O)CC(=O)N[C@@H](C)C(=O)N[C@@H](CC(C)C)[C@@H](O)CC(=O)O)C(C)C)C(C)C [Pepstatin A] | 1.07 |
| CN1CCN(CC(=O)N2c3ccccc3C(=O)Nc3cccnc32)CC1 [Pirenzepine dihydrochloride] | 1.01 |
| O=C(NCC(O)CO)c1c(I)c(C(=O)NCC(O)CO)c(I)c(N(CCO)C(=O)CO)c1I (stereo not drawn) [Ioversol] | 1.06 |
| N[C@@H](C(=O)N[C@@H]1C(=O)N2C(C(=O)O)=C(Cl)CS[C@H]12)c1ccccc1 [Cefaclor hydrate] | 0.97 |
| CC[C@H]1OC(=O)[C@H](C)[C@@H](O[C@H]2C[C@@](C)(OC)[C@@H](O)[C@H](C)O2)[C@H](C)[C@@H](O[C@@H]2O[C@H](C)C[C@H](N(C)C)[C@H]2O)[C@](C)(O)C[C@@H](C)[C@@H]2N[C@@H](COCCOC)O[C@H]([C@H]2C)[C@]1(C)O [Dirithromycin] | 0.0968 (active) |
| CC=C(C)C(=O)OC1C(OC(C)=O)C2(CO)C(O)CC3(C)C(=CCC4C5(C)CCC(OC6OC(C(=O)O)C(OC7OC(CO)C(O)C(O)C7O)C(O)C6OC6OC(CO)C(O)C(O)C6O)C(C)(CO)C5CCC43C)C2CC1(C)C (stereo not drawn) [Beta-Escin] | 1.01 |
| N/C(=N\C(=O)c1nc(Cl)c(N)nc1N)NCc1ccccc1 [Benzamil hydrochloride] | 0.991 |
| COc1ccc(CC2c3cc(OC)c(OC)cc3CC[N+]2(C)CCC(=O)OCCCCCOC(=O)CC[N+]2(C)CCc3cc(OC)c(OC)cc3C2Cc2ccc(OC)c(OC)c2)cc1OC (stereo not drawn) [Atracurium besylate] | 1.06 |
| CC[N+](C)(C)Cc1ccccc1Br [Bretylium tosylate] | 1.02 |
| CC1(C)O[C@@H]2C[C@H]3[C@@H]4CCC5=CC(=O)CC[C@]5(C)[C@@]4(F)[C@@H](O)C[C@]3(C)[C@]2(C(=O)CCl)O1 [Halcinonide] | 1 |
